Compound activity from PubChem.
Only some compounds are listed: those with a hit (about 2.5% of all), similar ones and a draw of the others.
ANO1 block: TMEM16A chloride channel inhibitors, primary screen, cell-based, HTS; Anoctamin-1 (Mus musculus), Q8BHY3; HEK293 TMEM16A/YFP iodide influx fluorescence, ionomycin; normalized B-score (activity score, 25-100; higher = stronger inhibition) at 10 µM; 310,000 compounds, 1.2% hits;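 active = ratio plate-corrected score three or more library SD toward inhibition, starting fluorescence score within five deviations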;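 also: score derived from kinetic fluorescence span divided by baseline fluorescence per well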
PKA-R1A act: activators of PKA-R1A holoenzyme, primary screen, biochemical, fluorescence polarization, Cy5-IP20, bovine R1A, mouse PKAc; cAMP-dependent protein kinase type I-alpha regulatory subunit (Bos taurus) + …; PKA-R1A dissociation; scaled: DMSO 0%, 113 µM cGMP 100%; activation, % at 11.4 µM; 340,000 compounds, 0.083% hits; AID 504707, 2011;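 active = percent activation above the mean of all tested compounds plus 3 SD, cut at about 19% in these data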;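 also: higher means more PKAc released from R1A so a rise in polarization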
PKA-R2B activ: activators of PKA-R2B holoenzyme, primary screen, biochemical, fluorescence polarization, Cy5-IP20, human. cAMP-dependent protein kinase catalytic subunit beta (Homo sapiens) + cAMP-dependent …. PKA-R2B holoenzyme dissociation; R2B truncated from residue 108, S112A mutant; 0% DMSO only, 100% 113 µM cGMP. activation, % at 11.4 µM. 340,000 compounds, 0.079% hits. AID 504700, 2011;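 active = activation above a cutoff set at the mean over all compounds plus 3 SD, cut at about 18% in these data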;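 also: higher means more holoenzyme dissociation and a rise in polarization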
CHT inh: inhibitors of human choline transporter CHT; 310,000 compounds, 0.86% hits; AID 488975, 2010; CHT-expressing cells, membrane potential dye, choline response; active compounds read low; B-score at 10 µM;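 active = B-score over 3 SD under the library average, and starting fluorescence ratio not unusually high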;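 also: choline stimulus applied at its EC90 after an EC20 pre-addition; B-score computed on integrated fluorescence ratio after choline addition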
Target sequence (Q9GZV3 whole entry, looked up): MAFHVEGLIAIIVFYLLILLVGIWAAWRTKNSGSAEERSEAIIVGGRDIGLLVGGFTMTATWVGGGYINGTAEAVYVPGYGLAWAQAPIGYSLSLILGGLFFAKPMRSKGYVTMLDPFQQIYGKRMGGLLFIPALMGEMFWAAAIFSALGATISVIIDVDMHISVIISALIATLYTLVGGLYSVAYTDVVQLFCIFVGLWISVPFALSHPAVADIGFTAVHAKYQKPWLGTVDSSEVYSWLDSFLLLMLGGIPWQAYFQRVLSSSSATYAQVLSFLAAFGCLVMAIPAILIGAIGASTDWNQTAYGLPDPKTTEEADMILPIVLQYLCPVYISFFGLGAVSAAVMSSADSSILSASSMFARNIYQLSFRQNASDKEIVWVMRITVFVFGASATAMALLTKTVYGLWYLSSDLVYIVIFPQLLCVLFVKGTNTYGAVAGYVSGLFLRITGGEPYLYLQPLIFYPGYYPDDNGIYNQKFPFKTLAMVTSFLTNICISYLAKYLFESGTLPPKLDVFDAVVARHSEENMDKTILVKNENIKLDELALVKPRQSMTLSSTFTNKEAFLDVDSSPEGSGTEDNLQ
CHT allo act: CHT positive allosteric modulators, primary screen, cell-based, membrane potential dye, choline EC20. High affinity choline transporter 1 (Homo sapiens), Q9GZV3. CHT-expressing cells; active compounds read high; LV-AA mutant CHT in HEK293 cells. B-score at 10 µM. 310,000 compounds, 0.49% hits;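 active = initial fluorescence not abnormally high and integrated response B-score, plate-corrected, over 3 SD above library mean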
ANO1 activ: TMEM16A chloride channel activators or potentiators, primary screen, cell-based, HTS | Anoctamin-1 (Mus musculus), Q8BHY3 | HEK293 TMEM16A/YFP-H148Q/I152L, iodide quench fluorescence; active compounds read low | B-score at 10 µM | 340,000 compounds, 0.3% hits | AID 623877, 2012;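 active = fluorescence-ratio B-score plate-corrected deviation score at least 3 library SD below zero, with starting fluorescence score within 5 deviations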;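 also: channel opened by trigger with iodide after compound preincubation; score built on the fluorescence ratio of max minus min over baseline; more negative score means more quench and so TMEM16A activation or potentiation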
CHT block conf: CHT inhibitors, confirmation, cell-based, membrane potential dye, duplicate. shares compounds with CHT inh. CHT-expressing cells, choline membrane potential dye; LV-to-AA substituted CHT, HEK293 cells. CHT activity remaining % of control (active compounds read low), % at 10 µM. 2,400 compounds, 70% hits. AID 493221, 2011;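 active = choline transporter activity left, mean of duplicates at 10 µM, below buffer-only control mean minus 3 SD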;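 also: depolarization triggered by choline at its EC90 following an EC20 pre-addition; 0% = hemicholinium-3 full block and 100% = buffer-only control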
HEK293 MPD ctr: membrane potential effects in parental HEK293, counter-screen for CHT inhibitor project, cell-based, membrane potential dye; shares compounds with CHT inh; choline response; active = decrease or increase beyond buffer ±3SD; membrane potential ratio readout (active if shifted either direction beyond buffer ±3SD; no single direction) at 10 µM; 2,400 compounds, 4% hits; AID 493222, 2011;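 also: parental cells lack the transporter so any hit is non-specific; ratio is peak minus trough fluorescence over baseline after EC90 choline challenge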
* marks the source's active call; other numbers are inactive results; i = inactive; . = no result given.

SMILES	ANO1 block	PKA-R1A act	PKA-R2B activ	CHT inh	CHT allo act	ANO1 activ	CHT block conf	HEK293 MPD ctr
CCOC(=O)c1nnn(-c2nonc2N)c1-c1ccc(F)cc1	i	-9	2	i	i	i	.	.
O=C(Cc1cccs1)NNC(=S)NCc1ccc(Cl)cc1	i	6	-5	i	i	i	.	.
O=C(CCC1CCCN(c2ncccn2)C1)NCc1ccc(F)c(F)c1 (centres undefined)	i	-3	7	-5.8*	i	i	64%*	i
CC(C)(C)NS(=O)(=O)c1ccc(NC(=O)Cc2ccccc2[N+](=O)[O-])cc1	i	2	-1	i	i	i	.	.
CC(C)=CC(=O)N1CCC(n2nccc2NC(=O)CCc2ccccc2)CC1	i	7	-1	i	i	i	.	.
COc1ccc2c(c1)c(C(O)CN1CCC(Cc3ccccc3)CC1)c(C)n2C (centres undefined)	i	2	-16	-11*	i	i	22%*	i
O=[N+]([O-])c1ccc(SCCc2ccncc2)cc1	i	7	1	i	i	i	.	.
CCC(=O)N/N=C/c1ccc(-c2ccc([N+](=O)[O-])cc2)o1	i	0	-3	i	i	i	.	.
O=C(NC(=S)NNC(=O)[C@H]1C[C@@H]1c1ccccc1)c1cccc(F)c1	100*	-11	1	-7.8*	i	i	49%*	i
Cc1ccc(F)cc1NC(=O)N1CCN(c2ccnc3cc(Cl)ccc23)CC1	i	4	-11	i	i	i	.	.
Cc1ccccc1CC1(CO)CCCN(Cc2nc(-c3cccs3)oc2C)C1 (centres undefined)	i	2	14	-6.7*	i	i	i	i
CCOC(=O)C1(CCCc2ccccc2)CCN(C(=O)CCCn2cncn2)CC1	i	8	5	-5*	i	i	i	i
Cc1ccc(Oc2ccc(NC(=O)Cn3ccsc3=N)cc2)cc1	i	-1	-5	-7.9*	i	i	16%*	i
COc1ccc(N2C(=O)CC(NNC(=O)c3ccco3)C2=O)cc1 (centres undefined)	i	-11	-4	i	i	i	.	.
COc1ccc(N2C(=O)C(CC(=O)Nc3ccccc3)N(CCc3ccc(OC)c(OC)c3)C2=O)cc1 (centres undefined)	i	1	-1	-8.7*	i	i	i	i
COc1ccc(C(=O)N(C)Cc2ccc(C)o2)cc1OC1CCN(C(C)C)CC1	i	14	-4	-6.3*	i	i	30%*	i
CNc1nc(SC)nc2ccsc12	i	0	-8	-14*	i	i	4.2%*	i
CCCCCn1c(=O)[nH]c2cc(C(=O)NCCN3CCC(C)CC3)ccc2c1=O	i	-5	12	-6.1*	i	i	i	i
Cc1ccc(N2CC(C(=O)Nc3ncc([N+](=O)[O-])s3)CC2=O)cc1 (centres undefined)	i	10	7	-5*	i	i	50%*	i
COCCn1c(C)cc(C(=O)COc2nc3ccccc3nc2C)c1C	i	1	-13	i	i	i	.	.
O=c1ccc(Cl)nn1-c1ccccc1	i	-2	2	i	i	i	.	.
CCN(Cc1ccccc1)S(=O)(=O)c1cc(C(=O)NC2CCCCCC2)ccc1OC	i	-10	-4	-5.1*	i	i	50%*	i
COc1ccc2oc(=O)c(C(=O)OCc3ccccc3)cc2c1	i	-6	-4	i	i	i	.	.
CN1CCN(c2ccc([N+](=O)[O-])cc2C(=O)c2ccc(Cl)cc2)CC1	i	-2	-4	-5*	i	i	68%*	i
Cc1cccc(NC(=O)C2CCN(S(C)(=O)=O)CC2)c1C	i	4	0	-5.3*	i	i	i	i
SMILES	ANO1 block	PKA-R1A act	PKA-R2B activ	CHT inh	CHT allo act	ANO1 activ	CHT block conf	HEK293 MPD ctr
CC(OC(=O)CCN1C(=O)c2cccc([N+](=O)[O-])c2C1=O)C(=O)Nc1cc(Cl)cc(Cl)c1 (centres undefined)	i	-4	1	-6.6*	i	i	60%*	i
CC(S(=O)(=O)c1ccccc1)S(=O)(=O)c1ccccc1	.	10	1	.	.	.	.	.
COC(=O)c1ccc(CNC(=O)c2ccc(OC)c(S(=O)(=O)NC3CCCC3)c2)cc1	.	5	2	.	.	i	.	.
CC(NC(=O)NC12CC3CC(CC(C3)C1)C2)c1ccc2c(c1)OCO2 (centres undefined)	i	-14	-16	i	i	i	.	.
O=C1CCC(C(=O)OCc2nnc(-c3ccccc3)o2)=NN1	i	5	4	i	i	i	.	.
COn1c2c(c3c4no[n+]([O-])c4ccc31)CCCC2	i	-6	5	i	i	i	.	.
Cc1ccc(C(C)C)c(OCCOCCN2CCNCC2)c1	i	.	.	-6.9*	i	i	22%*	i
CCOc1ccc(-c2nc(CN3CCCCC3CCn3cccn3)c(C)o2)cc1 (centres undefined)	i	-1	-5	i	i	i	.	.
Cn1c(=O)[nH]c(=O)c2c1nc(N1CCCC1)n2CCCSc1nnnn1-c1ccccc1	i	5	-4	i	i	i	.	.
CCC(C)Nc1nc2c(c(=O)[nH]c(=O)n2C)n1CCC(C)C (centres undefined)	i	2	7	-8.3*	i	i	i	i
CCc1ccc(OCc2n[nH]c(=S)n2Cc2ccccc2)cc1	i	-17	-7	-6.5*	i	i	68%*	i
Cc1ccc(Cn2ncc3c(N4CCN(C)CC4)ncnc32)cc1	i	-3	8	i	i	i	.	.
